Our source for the activity change, less the hit threshold values is PubChem BioAssay AID1942 (Johns Hopkins Ion Channel Center, 2009).

The campaign covered roughly 2,400 compounds. About 580 (24%) were called active. These entries were drawn from the full list. A number with no mark means an inactive call.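 How the source made its calls: active means activity change at or above the mean plus 3 SD of buffer wells without dofetilide, per plate; inactive means the rest.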

Sequence of Potassium voltage-gated channel subfamily KQT member 2 (Rattus norvegicus) (O88943 whole entry, looked up): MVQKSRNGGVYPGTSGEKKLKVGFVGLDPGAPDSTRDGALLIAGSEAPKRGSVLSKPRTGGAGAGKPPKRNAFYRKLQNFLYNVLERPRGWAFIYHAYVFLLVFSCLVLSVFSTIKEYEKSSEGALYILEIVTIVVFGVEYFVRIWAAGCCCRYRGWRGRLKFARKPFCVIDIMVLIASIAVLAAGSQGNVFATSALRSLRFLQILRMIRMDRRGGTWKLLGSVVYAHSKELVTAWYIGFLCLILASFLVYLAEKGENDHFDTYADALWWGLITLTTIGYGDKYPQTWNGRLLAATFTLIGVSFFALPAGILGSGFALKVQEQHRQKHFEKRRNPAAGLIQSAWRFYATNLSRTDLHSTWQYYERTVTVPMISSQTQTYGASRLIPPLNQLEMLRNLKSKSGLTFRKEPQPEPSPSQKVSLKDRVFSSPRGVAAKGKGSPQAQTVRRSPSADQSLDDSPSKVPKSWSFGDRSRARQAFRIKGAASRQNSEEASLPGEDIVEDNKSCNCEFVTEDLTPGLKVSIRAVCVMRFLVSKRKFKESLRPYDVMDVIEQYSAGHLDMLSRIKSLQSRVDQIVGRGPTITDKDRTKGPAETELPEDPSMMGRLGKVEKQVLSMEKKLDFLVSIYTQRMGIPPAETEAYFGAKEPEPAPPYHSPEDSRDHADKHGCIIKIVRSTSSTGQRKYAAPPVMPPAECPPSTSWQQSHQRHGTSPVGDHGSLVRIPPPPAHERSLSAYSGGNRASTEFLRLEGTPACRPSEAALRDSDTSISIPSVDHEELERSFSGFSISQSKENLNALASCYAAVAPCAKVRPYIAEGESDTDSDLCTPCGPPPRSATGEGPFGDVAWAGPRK

The assay concerns the target Potassium voltage-gated channel subfamily KQT member 2 (Rattus norvegicus) (UniProt O88943). Description: KCNQ2 potentiation in CHO cells – cell-based, FluxOR thallium flux, counter-screen for hERG block protector project, confirmation (AID 1942).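 Further: normalized value minus buffer-control mean plus three SD of buffer wells.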 The conditions noted are these: FluxOR thallium flux fluorescence, at 10 µM, hits give high values.
For the compound `COc1ccc(-n2ncc3c2CC(C)(C)CC3NC(=O)c2cn[nH]c2)cc1` (stereo not given), the activity change, less the hit threshold was -22.9%. The value for `CON/C=N/C(=S)Nc1ncc(C(F)(F)F)cc1Cl` was 29.7% (active); that for `O=C1C2C3C=CC(C4CC34)C2C(=O)N1/N=C/c1ccc(-c2ccc(F)cc2[N+](=O)[O-])o1` (stereo not given) was -20.9%.

For the compound `Cc1nnc(SCc2cc(=O)oc3cc(O)ccc23)n1Cc1ccccc1`, the activity change, less the hit threshold was -14.7%. For `COc1ccc(C(=O)O/N=C(\N)c2ccccn2)cc1[N+](=O)[O-]`, the activity change, less the hit threshold is -10.2%. On to `O=c1[nH]n2c(=O)c3c([nH]c2c1N=Nc1ccccc1)CCC3`, for which the activity change, less the hit threshold is -11.6%.

With `Cc1ccc(O)c(C(=O)CC(=O)c2ccccc2Cl)c1`, the activity change, less the hit threshold is -13.5%. In the case of `Cc1nn(-c2ccccc2)c(C)c1S(=O)(=O)O` it was -13.9%; in that of `CC(C)Oc1c(Cl)cc(CNC(C)(C)CO)cc1Cl`, -18.3%; in that of `Cc1cc(S(=O)(=O)NCC(C)C)ccc1OCC(=O)NCc1ccccn1`, -21.1%.

On to `S=C(Nc1ccc(Cl)cc1)c1nc2ccccc2s1`, for which the activity change, less the hit threshold was 7.4% (active).

Turning to `O=C(Nc1ccc(NC(=O)C2CC2)nc1)c1cccs1`, the activity change, less the hit threshold was -16.2%. The value for `O=C(CCSCCc1ccccn1)Nc1cccc([N+](=O)[O-])c1` was -11.2%.

For the compound `O=C(NCCc1ccc(F)cc1)c1coc(=O)c(Br)c1`, the activity change, less the hit threshold is -6%. `CC(C)(C)Cc1nnc(NC(=O)c2ccco2)s1`: the activity change, less the hit threshold was -19.2%. The value for `O=C(CNCC1CCCO1)N1CCCCCC1` (stereo not given) was -15.5%; that for `N#C/C(=N/Nc1ccc([N+](=O)[O-])cc1)C(=N)N1CCCCC1` was -6.1%; that for `Cc1cccc(/C=N/NC(=O)c2cc(Br)ccc2O)n1` was 0.2% (active). Consider `COC(=O)Oc1ccc(/C=C/C(=O)OC(C)C)cc1OC(=O)OC`, for which the activity change, less the hit threshold is 3% (active). The value for `CN1/C(=C/C=C(C#N)C#N)C=Cc2ccccc21` was -17.6%. The value for `COc1ccc(Cc2c(O)nc(SCC(=O)NC(C)(C)C)[nH]c2=O)cc1` was -19.2%. The value for `Cc1cc(SC#N)cc(C)c1NC(=O)CCl` was 19.1% (active); that for `O=C(CCCc1c[nH]c2ccccc12)Nc1ccc(S(=O)(=O)Nc2ncccn2)cc1` was -22%. Consider `Fc1ccc(N2CCN(c3ccc4c(C(F)(F)F)cc(C(F)(F)F)nc4n3)CC2)cc1`, for which the activity change, less the hit threshold was -19.8%.

For `O=c1c2cc(Br)ccc2nc(-c2cccc(Cl)c2)n1O`, the activity change, less the hit threshold is 111% (active). In the case of `COc1ccc(C(=O)CC(=O)C(=O)Nc2ccc(C)c(Cl)c2)cc1` it was -9%; in that of `COc1ccc(C2CC(c3ccc(Cl)cc3Cl)Nc3nc(N)nn32)cc1OC` (stereo not given), -21.7%; in that of `CC(=O)c1c(N2CCN(Cc3ccccc3)CC2)[nH]c(-c2ccccc2)nc1=S`, 22.7% (active). The value for `O=C1C2CC=CCC2C(=O)N1c1ccc(Cc2ccncc2)cc1` (stereo not given) was -5.4%; that for `CC(C)Oc1cc(S(=O)(=O)N2CCCCC2)ccc1N` was -15.7%.

On to `COc1ccc(OCC(=O)NNC(=O)C(=O)Nc2cc(OC)ccc2OC)cc1`, for which the activity change, less the hit threshold was 15.9% (active). The value for `C=CCNC(=S)NC(=O)c1ccc(C)c(Br)c1` was -17.6%.

As to `CC12CCC(C(=O)OC3CCCCC3)(OC1=O)C2(C)C` (stereo not given), the activity change, less the hit threshold is -26.6%.

Regarding `COc1ccccc1C(=O)NNC(=O)C(=O)NC1CCCCC1`, the activity change, less the hit threshold was 49.7% (active). In the case of `CCCn1c(SCC(=O)N2CCN(C(C)=O)CC2)nc2sc3c(c2c1=O)CCC3` it was 29.6% (active); in that of `O=C(N/C(=C/c1ccc2c(c1)OCO2)C(=O)N1CCOCC1)c1cccs1`, -18.2%; in that of `O=C(OCc1ccccc1)C1=NNC2C(=O)N(c3ccc(Br)cc3)C(=O)C12` (stereo not given), -11.1%. In the case of `Cc1ccc(NC2=CC(=O)OC(C)C2)cc1` (stereo not given) it was -17.3%; in that of `Cc1ccc(-n2c(=O)c3cc4c(=O)n(-c5ccc(C)c(C)c5)c(=O)c4c(C(=O)c4ccc(C(=O)O)cc4)c3c2=O)cc1C`, -9.5%; in that of `O=C(Nc1nnc(SCC(=O)N2CCCCC2)s1)C1CCCCC1`, -14.2%. The value for `O=[N+]([O-])c1cccc(/C=N/N=C\c2ccccc2)c1` was -20.8%.

`Cc1ccccc1OCC(=O)N=Nc1c(O)n(C)c2ccccc12`: the activity change, less the hit threshold is -2.4%. In the case of `CC1CCc2sc(-c3n[nH]c(=S)o3)cc2C1` (stereo not given) it was 20.7% (active). In the case of `Cn1nc(C(=O)Nc2ccc3c(c2)OCO3)c2ccccc2c1=O` it was -16.1%. The value for `O=C(NC1CCCC1)C(c1ccncc1)N(Cc1ccccc1F)C(=O)c1csnn1` (stereo not given) was -8.5%. On to `N#C/C(=C\c1ccc(-c2ccccc2Cl)o1)C(=O)Nc1nc2ccccc2s1`, for which the activity change, less the hit threshold was -10.9%. In the case of `CCN1C(=O)c2cccc3c(S(=O)(=O)NCC4CCCO4)ccc1c23` (stereo not given) it was -21.6%; in that of `CC/C(=N\NC(=O)c1nnn(-c2nonc2N)c1-c1cccs1)c1ccccc1`, -13.9%.

Consider `CCCOC(=S)NC(=O)c1sc2ccccc2c1Cl`, for which the activity change, less the hit threshold is 10% (active). In the case of `CCOC(=O)c1c(NC(=O)/C=C/c2ccco2)sc(C)c1C` it was -12%; in that of `CCCn1c(O)c(N=NC(=O)c2ccco2)c2ccccc21`, 86.7% (active); in that of `O=c1cc(-c2c(F)c(F)c(F)c(F)c2F)oc2ccccc12`, 12.2% (active).

`Cc1nc(NC(=S)NC(=O)COc2ccc(Cl)cc2)ccc1Br`: the activity change, less the hit threshold was -19.1%.

With `COc1ccc(NC(=O)C2CC3CCC2C3)c(OC)c1` (stereo not given), the activity change, less the hit threshold is 15.8% (active). In the case of `O=C(CSc1nc(N2CCCCC2)nc(N2CCCCC2)n1)c1ccccc1`, the activity change, less the hit threshold was 31.5% (active).

Regarding `C=CCn1c(=S)[nH]c2nc3c(cc2c1=O)CCCC3`, the activity change, less the hit threshold is -7.5%.

For the compound `CCSc1nc2c(c(=O)[nH]1)C(c1ccc(C)cc1)C1=C(CCCC1=O)N2` (stereo not given), the activity change, less the hit threshold is -8.9%. In the case of `C/C=C(\C)CN1CCN(c2cccc(C)c2C)CC1` it was -16.9%; in that of `O=C(NCCCN1CCOCC1)c1ccc(CS(=O)(=O)Cc2ccccc2Cl)o1`, -26.5%. The value for `Cc1onc(-c2ccccc2Cl)c1C(=O)NC(=S)Nc1ccc(C(C)C)cc1` was -9%. On to `CC(C)(C)NC(=O)C(=O)NNC(=O)COc1ccc(Br)cc1`, for which the activity change, less the hit threshold is 41.1% (active).

Regarding `Cc1ccc(NC(=O)CN2C(=O)N/C(=C/c3ccccc3OCc3cccc(C(=O)O)c3)C2=O)cc1`, the activity change, less the hit threshold is -18.7%. Regarding `Cc1ccc(C(=O)CC(=O)c2cccc(F)c2)c(O)c1`, the activity change, less the hit threshold is -14.8%.

`Cc1cc(C)nc(SCc2nnc(SCC(=O)Nc3nc(-c4ccccc4)cs3)n2-c2ccccc2)n1`: the activity change, less the hit threshold was -11%. The value for `COc1cccc(NC(=O)c2cncs2)c1` was -22.6%; that for `CCCCC(=O)Nc1ccc(NCc2ccc(C)s2)cc1` was 42.5% (active). In the case of `Cc1c(Cl)cccc1NC(=S)N=Nc1c(O)n(CN2CCOCC2)c2ccccc12` it was 4.9% (active); in that of `O=C(NC(=S)Nc1ccccc1N1CCCC1)c1ccc([N+](=O)[O-])cc1`, -8.4%; in that of `C=C(C)CSc1nc(N)cc(=O)[nH]1`, -12%.

As for `CC(=O)Nc1ccc(S(=O)(=O)NC2(C(F)(F)F)C(=O)Nc3c2c(=O)[nH]c(=O)n3C)cc1` (stereo not given), the activity change, less the hit threshold is -12.3%.

As to `O=C1C(c2ccccc2)C(c2ccccc2)NC(c2ccccc2)C1c1ccccc1` (stereo not given), the activity change, less the hit threshold was -17.9%. In the case of `NS(=O)(=O)c1ccc(NC(=O)c2ccc(S(=O)(=O)N3CCc4ccccc43)cc2)cc1` it was -7.3%; in that of `Nc1ccc(Cl)c(NC(=O)c2cccs2)c1`, -12.3%; in that of `CCc1ccc(NC(=O)C(=O)NNC(=O)COc2cccc(OC)c2)cc1`, 14.3% (active). Regarding `CC(/C=C1\SC(=S)N(c2ccc(C(=O)O)cc2)C1=O)=C\c1ccccc1`, the activity change, less the hit threshold was -20.4%.

With `O=C(O)COc1ccc(NC(=O)c2ccc3c(c2)C(=O)N(C2CCCCC2)C3=O)cc1`, the activity change, less the hit threshold is -6.7%. As to `CC1CCN(C(=S)NC(=O)c2cccc([N+](=O)[O-])c2)CC1`, the activity change, less the hit threshold is 5.8% (active). For `CC(NC(=O)NC1CCCCC1)c1ccccc1` (stereo not given), the activity change, less the hit threshold is 26.3% (active).

As to `CC/C(=N\NC(=S)Nc1cccc(C)c1)c1ccccc1`, the activity change, less the hit threshold is -13%. In the case of `CN(C)CCOC(=O)C1(c2ccccc2)CCCC1` it was -12.9%; in that of `CSc1nc(C)c(Cc2ccccc2)c(=O)[nH]1`, -18.7%; in that of `CC1(C)CC(NC(=O)c2ccc(Cl)cc2Cl)CC(C)(C)N1`, -23.3%.

Regarding `O=C(C1CCN(S(=O)(=O)c2cc(Cl)ccc2Cl)CC1)N1CCOCC1`, the activity change, less the hit threshold is -26%. The value for `O=C(O)CCCNC(=O)c1nn(Cc2ccccc2)c(=O)c2ccccc12` was -5.2%; that for `COC(=O)c1sccc1NC(=S)N1CCN(C)CC1` was -22.7%. The value for `COCCNC(=O)C(=O)N/N=C/c1ccc(C(=O)OC)cc1` was -24.8%; that for `CC(C)CN1C(=O)/C(=C/c2cccs2)NC1=S` was 83.6% (active); that for `O=C(Nc1ccc(N2CCN(C(=O)c3ccc(Cl)cc3)CC2)cc1)c1ccc([N+](=O)[O-])o1` was -6.1%. In the case of `O=C(CCc1nc(-c2ccccc2)no1)N1CCCC1` it was -20.7%. Take `NC(=O)C1CCN(C(=O)c2cc3c(s2)CCCC3)CC1`: the activity change, less the hit threshold was 12% (active).

Turning to `N#Cc1c(-c2ccc(Cl)cc2)cc(-c2cccs2)nc1SCC(=O)O`, the activity change, less the hit threshold is -24.7%. The value for `Cc1[nH]n(-c2ccccc2)c(=O)c1N=Nc1ccc(C(N)=O)cc1` was -25.6%; that for `COc1ccc(Cl)cc1C(=O)Nc1cccnc1Cl` was -15.9%.

With `COc1ccc(C(=O)Nc2ccc(-n3nncc3C(C)(C)C)cc2)cc1`, the activity change, less the hit threshold is 17.5% (active). With `CC1=Nc2ccc(C)cc2/C1=C/c1c(N)n2c(S(=O)(=O)C(C)C)nsc2nc1=O`, the activity change, less the hit threshold is -27%. With `Brc1ccc(-c2noc(CCc3ccccc3)n2)cc1`, the activity change, less the hit threshold was -24.9%. Regarding `Cc1cccc(N(C(=O)c2csnn2)C(C(=O)NCc2ccccc2)c2ccncc2)c1` (stereo not given), the activity change, less the hit threshold was -10.4%. The value for `S=c1[nH]c(-c2cccs2)cn1-c1ccccc1` was -6.4%; that for `COc1ccc(-c2cc(C(F)(F)F)nc(SCC(=O)NCc3cccs3)n2)cc1` was -14.1%; that for `CCCCCC/C(C)=C1/SC(=S)NC1=O` was 71.1% (active).
